Assay outcomes deposited in PubChem BioAssay by National Center for Advancing Translational Sciences (NCATS).
TDP1 cell noCPT = qHTS for Inhibitors of human tyrosyl-DNA phosphodiesterase 1 (TDP1): qHTS in cells in absence of CPT. DT40 Tdp1-/- hTDP1 cells, no CPT, ATP luminescence, 48 h. AID 686978, 2013. Potency, µM (highest dose often 46.2 µM), for the others: at the highest dose activity change, negative = growth inhibition, actives largely listed as inhibitors. actives 15% (n = 420,000); further: nearly all actives have a fitted effect of over 55% in size
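Cells were dispensed at 400 per well, compounds added by pin tool, plates incubated ≥48 hr at 37 °C, then CellTiter-Glo added for 30 min at room temperature before luminescence reading. Line: DT40 Tdp1-/- complemented with hTDP1; camptothecin omitted.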
KB-3-1 tox = kills parental KB-3-1 adenocarcinoma cells. KB-3-1 viability, CellTiter-Glo ATP luminescence, 72 h. Potency, µM (titrated, usually from 46.1 µM), hits mostly cytotoxic. actives 1.4% (n = 400,000). AID 1347075; further: nearly all actives have a fitted effect of over 60% in size
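Luminescent ATP read-out (CellTiter-Glo) measures survival of drug-naive KB-3-1 cells after 72 h compound exposure at 37 °C. Titration series was screened from lowest to highest concentration, with DMSO vehicle plates as background controls.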
HT1080NT lethal = kills 2HG-producing HT-1080-NT fibrosarcoma cells; HT-1080-NT fibrosarcoma viability, CellTiter-Glo ATP luminescence, 48 h; Potency, µM (top dose mostly 46.1 µM), for the others: at the top dose activity, negative = less viability, hits mostly cytotoxic; actives 1.6% (n = 360,000);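 further: NT is the 2HG producing partner of a matched IDH1 knockdown line; 0% = DMSO-treated cells and -100% = media-only wells without cells; nearly all actives have a fitted effect of over 55% in size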
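Viability of the 2HG-overproducing fibrosarcoma line after 48 hours of compound exposure at 37 degrees C was determined by luminescence with CellTiter-Glo, and concentration-effect curves were then fitted and categorized.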
TDP1 cell CPT = growth inhibition of DT40 Tdp1-/-;hTDP1 cells with camptothecin (screen for TDP1 inhibitors); actives 12% (n = 420,000); chicken DT40 Tdp1-/-;hTDP1 cells + 20 nM CPT, ATP luminescence, 48 h; Potency, µM (titrated, usually from 46.2 µM), for inactives: at the top dose activity change, negative = growth inhibition, usual class: inhibitors; further: nearly all actives have a fitted effect of over 55% in size
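Chicken DT40 Tdp1-/- cells complemented with human TDP1, 400 cells/well, exposed to compounds plus 20 nM camptothecin for at least 48 h at 37 C; viability read as ATP content by CellTiter-Glo luminescence.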
HT1080 IDH1KD tx = toxicity to HT-1080 IDH1 knockdown cells (counter line); Potency, µM (series often up to 46.1 µM), inactives show top-dose activity, negative = toxicity, actives largely listed as cytotoxic; HT-1080 IDH1 knockdown viability, ATP luminescence, 48 h; actives 2% (n = 360,000);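 further: 0% = DMSO wells and -100% = cell-free medium wells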
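Viability of IDH1-knockdown HT-1080 fibrosarcoma cells was assessed by CellTiter-Glo after 48 h at 37 °C with titrated compound; concentration-effect curves were classified by fit quality and response size.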
KB-V1 MDR tox = kills drug-selected multidrug resistant KB-V1 cells; Potency, µM (highest dose often 46.1 µM), actives largely listed as cytotoxic; actives 3.4% (n = 400,000); KB-V1 MDR cells viability, CellTiter-Glo, 72 h; further: nearly all actives have a fitted effect of over 60% in size
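Cells of the MDR subline KB-V1 are plated, dosed with compound at multiple concentrations, and incubated 72 h at 37 degrees C; CellTiter-Glo is then added and luminescence read after 10 min.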
Starred values were filed as active, the others as inactive; i = inactive; ? = inconclusive; nt = not tested or not shown; [ ] = dose if it differs, or a comment. Most compounds without a hit are left out; they make up all but 19% or so of the library. The call rests on the fitted dose curve; in most records, active means well fitted curve in the direction sought with a large enough effect; inconclusive means small, poorly fitted or top-dose-only effect, or another doubt; inactive means no such curve, though single readings can be large; an effect the other way counts as inactive or inconclusive. Unless noted, on the % scale 0 is the no-effect control and ±100 the full control effect; potency means the concentration at half of the fitted maximal effect.

SMILES	TDP1 cell noCPT	KB-3-1 tox	HT1080NT lethal	TDP1 cell CPT	HT1080 IDH1KD tx	KB-V1 MDR tox
CC(C)(C)CC(C)(C)c1ccc(O)c(-n2nc3ccccc3n2)c1	-3.4%	nt	nt	-1.2%	nt	nt
CCOC(=O)c1ccc(NC(=O)CN2C(=O)c3cccnc3Oc3ccc(Cl)cc32)cc1	20.6µM*	i	nt	?	nt	i
O=C(Nc1nc2ccccc2s1)c1cccc(S(=O)(=O)N2CCc3ccccc32)c1	10.3µM*	?	?	-23.5%	-24.9%	?
CC(=O)Nc1ccc(NC(=O)CSc2nnnn2-c2ccc(F)cc2)cc1	?	i	-1.9%	-19.5%	-0.2%	i
O=[N+]([O-])c1ccc(N/N=C/c2cccc(O)c2O)c(S(=O)(=O)N2CCOCC2)c1	13µM*	?	-13.3%	10.3µM*	-8.4%	?
CC(C)(C)NC(=O)NCC1CCCC1NC(=O)NC(C)(C)C (centres undefined)	-24.4%	i	0.3%	4.7%	1.1%	25.9µM*
CC(C)Oc1ccc(CNC(=O)C2CCN(C(=O)N3CCOc4ccccc43)CC2)cc1	?	i	4.5%	?	0.1%	i
Cn1cnc(S(=O)(=O)Nc2ccc(OC(F)F)cc2)c1	-1.2%	i	-3.4%	6.2%	-1.2%	?
CCCCCCCNC(=O)C1(CC2CC(c3ccc(Cl)cc3)=NO2)CCN(C(=O)Cc2ccc(F)cc2)CC1 (centres undefined)	?	i	0.0%	?	-0.2%	i
COc1ccc(CCC(=O)NCc2nc3cccnc3n2Cc2ccc(C)cc2)cc1	23.1µM*	nt	nt	?	nt	nt
Cc1ccccc1CS(=O)(=O)c1ncc(Cl)c(C(=O)Nc2nnc(C(C)C)s2)n1	10.3µM*	nt	nt	8.2µM*	nt	nt
CC1(C(=O)N2CCC(CC3CC(c4ccc(Cl)cc4)=NO3)(C(=O)NCC3CCCCC3)CC2)CC1 (centres undefined)	?	i	1.2%	?	-9.6%	i
COc1cccc(-c2nc(C(N)=O)c3[nH]c(=O)n(-c4cccc(Cl)c4)c3n2)c1OC	8.9%	i	-1.3%	-0.2%	-3.3%	i
CCc1nc(SC)ncc1C(=O)N1CCN(c2cc(Cl)ccc2C)CC1	20.6µM*	i	nt	?	nt	i
CCC1OC(C(C)C)Cc2[nH][nH]c(=O)c21 (centres undefined)	-17.6%	i	20.0%	-17.7%	16.1%	i
COc1ccc(C(=O)NCCNC(=O)c2ccc(OC)cc2)cc1	-19.3%	?	0.9%	-15.6%	0.2%	i
COc1ccc(CCCC(=O)N/N=C/c2cccc(OC)c2O)cc1C	1.64µM*	?	?	1.84µM*	?	?
COc1ccc(/C=C/C(=O)NCCCc2ccccc2)cc1	5.2%	i	21.8%	-7.4%	16.5%	i
O=C(CN1CCN(S(=O)(=O)c2ccccc2)CC1)Nc1cccc(C(F)(F)F)c1	?	i	-18.9%	16.4µM*	-25.6%	?
CCCCCCCNC(=O)C1(CC2CC(c3ccccc3)=NO2)CCN(C(=O)c2ccccc2)CC1 (centres undefined)	16.4µM*	i	-13.5%	?	-5.5%	i
Cc1nn(-c2ccc(F)cc2)c2sc(C(=O)N3CCCCCC3)cc12	?	i	-18.4%	?	-27.0%	i
CC1CCCCN1C(=O)CCNC(=O)Cn1cnc2ccccc2c1=O (centres undefined)	0.5%	i	19.2%	-4.0%	22.2%	i
COc1ccc(Cl)cc1NC(=O)CN(C)C(=O)Cc1ccc2c(c1)CCC2	?	i	-6.8%	?	-24.4%	i
O/N=C(/c1ccccc1)c1cc2cc(Br)cc(Br)c2o1	?	i	?	-17.7%	?	i
CC(C)NC(=O)C1CC(=O)N(c2ccc(F)c(Cl)c2)C1 (centres undefined)	-0.5%	i	21.4%	2.7%	19.6%	i
SMILES	TDP1 cell noCPT	KB-3-1 tox	HT1080NT lethal	TDP1 cell CPT	HT1080 IDH1KD tx	KB-V1 MDR tox
Cc1cc(C)nc(-n2nc(C)c3c(=O)[nH]c(C(F)(F)F)nc32)n1	?	i	-10.1%	-10.0%	-2.9%	i
Cc1c(NC(=O)c2nn3c(C(F)(F)F)cc(-c4ccccc4)nc3c2Br)c(=O)n(-c2ccccc2)n1C	?	?	4.7%	-20.3%	19.9%	?
c1ccc(-c2cc3ccccc3[nH]2)cc1	-9.8%	i	6.2%	-22.4%	-0.4%	i
Cc1sc2ccccc2[n+]1CCc1ccccc1	3.16µM*	i	nt	6.31µM*	nt	i
COc1ccc(Cl)cc1CC1(C)C(=O)Nc2ccc(S(=O)(=O)NC3CCCCC3)cc21 (centres undefined)	?	i	?	23.1µM*	?	i
COc1cc(CNCCSc2nnnn2C)ccc1OCc1ccccc1C	?	i	nt	16.4µM*	nt	i
Cc1cc(C(=O)NCC2CCC3(CCN(Cc4ccc(F)cc4)CC3)O2)n(C)n1 (centres undefined)	?	nt	nt	-4.0%[9.04 µM]	nt	nt
COc1ccc(C(=O)CSc2nnc(-c3ccco3)n2CC2CCCO2)cc1 (centres undefined)	?	i	-1.3%	?	-1.6%	i
O=C(c1ccccn1)N(Cc1ccco1)C1(C(=O)NC2CCCCC2)CCCCC1	?	i	0.7%	?	0.8%	9.2µM*
O=C(CS)Nc1ccc2ccccc2c1	4.11µM*	i	20.6µM*	2.91µM*	20.6µM*	i
Cc1nc2c(sc3nc(N4CCOCC4)c4c(c32)CC(C)(C)OC4)c(-c2ccccc2)c1C(=O)O	?	i	10.5%	25.9µM*	1.0%	i
CCN1CCN(C(=S)NC(=O)c2cc(OC)c(OC)c(OC)c2)CC1	-1.7%	i	4.1%	6.9%	5.0%	i
O=C(Nc1ccccc1)Nc1ccc2snnc2c1	18.4µM*	?	?	?	?	i
